Source: PubChem BioAssay (National Center for Advancing Translational Sciences (NCATS))
An excerpt weighted towards active compounds, which were near 5.3% of everything screened.
FMDV inh: High Throughput Screening for Foot and Mouth Disease Virus Antivirals; FMDV antiviral cell-based qHTS; Potency, µM (top dose mostly 57.9 µM), for inactives: at the top dose activity change, negative = inhibition, usual class: inhibitors; 410,000 tested, 1.2% active; AID 1159524, 2015; calls by dose curve; tested in HEK293T cells; note: read-out not given here; nearly all actives have a fitted effect of over 45% in size
VACV Venus inh: qHTS for Stage-Specific Inhibitors of Vaccinia Orthopoxvirus: Venus Reporter Primary qHTS. Potency, µM (series often up to 36.5 µM), inactives show top-dose activity change, negative = inhibition, actives largely listed as inhibitors. Vaccinia virus Venus reporter expression, fluorescence. 330,000 tested, 0.46% active; calls by dose curve; tested in A549 cells; note: nearly all actives have a fitted effect of over 30% in size
VACV mCherry inh: qHTS for Stage-Specific Inhibitors of Vaccinia Orthopoxvirus: mCherry Reporter Primary qHTS; Vaccinia virus mCherry reporter infection, fluorescence; Potency, µM (titrated, usually from 36.5 µM), for the others: top-dose activity change, negative = inhibition, actives largely listed as inhibitors; 310,000 tested, 0.63% active; AID 720579, 2013; calls by dose curve; tested in A549 cells; note: nearly all actives have a fitted effect of over 35% in size
Marburg entry inh: qHTS for inhibitors of binding or entry into cells for Marburg Virus. Marburg virus pseudotyped entry inhibition, cell reporter. Potency, µM (titrated, usually from 37.8 µM), for inactives: at the highest dose activity change, negative = inhibition, hits mostly inhibitors. 300,000 tested, 1.8% active. AID 540276, 2011; calls by dose curve; tested in HEK293 cells
Lassa entry inh: qHTS for Inhibitors of binding or entry into cells for Lassa Virus; Lassa virus pseudotype entry inhibition, cell reporter; Potency, µM (series often up to 37.9 µM), for inactives: at the top dose activity change, negative = inhibition, actives largely listed as inhibitors; 300,000 tested, 1.2% active; AID 540256, 2011; calls by dose curve; tested in HEK293 cells; note: nearly all actives have a fitted effect of over 50% in size
HCV inhibitor: qHTS Assay for Inhibitors of Hepatitis C Virus (HCV); Huh7.5.1 HCVcc-Cre infection, luciferase reporter, 44 h; Potency, µM (highest dose often 41.8 µM), for the others: at the highest dose activity change, negative = inhibition, usual class: inhibitors; 340,000 tested, 3.4% active; AID 651820, 2012; active = well fitted inhibition curve with a large enough effect; inconclusive = small, poorly fitted or top-dose-only effect, or another doubt; inactive = no such curve, though single readings can be large or run the other way
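1,000 cells/well; 4 h culture; + compound; + HCVcc-Cre (~0.5 moi); 44 h; luciferase substrate, RT 15 min; read 15 sec.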
An asterisk follows results filed as active; i = inactive; ? = inconclusive; . = no result shown; [ ] = remark or other dose. % is set by controls: 0 for no effect and ±100 for the full control effect; potency is the fitted concentration of half-maximal effect.

SMILES | FMDV inh | VACV Venus inh | VACV mCherry inh | Marburg entry inh | Lassa entry inh | HCV inhibitor
CN(Cc1cnc2nc(N)nc(N)c2n1)c1ccc(C(=O)NC(CCC(=O)O)C(=O)O)cc1C(F)(F)F (configuration not stated) | -28.9% | 1.12µM* | 0.316µM* | -67.2% | ? | ?
COc1ccc(C(=O)/C=C/c2cn(CC(O)CN3CCN(C)CC3)c3ccccc23)cc1OC (configuration not stated) | -5.0% | ? | ? | ? | -24.8% | -75.4%
CCn1c(-c2ccccc2F)nc2cc(NC(C)=O)cc(C(=O)N(C)Cc3ccc4nccnc4c3)c21 | -10.7% | -11.6% | -12.5% | . | . | .
N#CC(c1ccccc1)c1ccc2c(C(F)(F)F)cc(C(F)(F)F)nc2n1 (configuration not stated) | ? | 1.3% | -13.2%[1.46 µM] | 7.08µM* | 11.2µM* | -19.4%
CC1CCC(C(C)C)C(OC(=O)Cn2c(-c3ccccc3)[n+](C)c3ccccc32)C1 (configuration not stated) | 12.6µM* | ? | ? | 5.8µM* | 7.08µM* | ?
O=C(Nc1ccc2c(c1)CCCN2C(=O)c1cccs1)c1ccccc1 | -14.7% | -10.7% | -6.9% | ? | ? | 31.6µM*
O=C1NC(c2cccc3ccccc23)Nc2ccc(Cl)cc21 (configuration not stated) | 0.0% | 11.2µM* | ? | ? | ? | -24.3%
Cc1cc2c3c(cccc3n1)C(=O)c1ccccc1-2 | -12.7% | . | . | . | . | .
CCC1CCc2c(sc(NC(=O)c3ccoc3C)c2C(N)=O)C1 (configuration not stated) | 3.9% | ? | ? | -17.6%[46.1 µM] | 29.5% | 5.01µM*
CCOc1ccccc1CNC(=O)Cn1c(=O)c2cccn2c2ccc(F)cc21 | -18.8% | ? | -26.2% | . | 0.4%[46.1 µM] | .
COc1cc2c(cc1NC(=S)Nc1cccc(C)c1)oc1ccccc12 | 64.4% | . | . | 15.6% | 1.2% | 8.91µM*
COc1ccc(Cl)cc1C(=O)NCCS(=O)(=O)N1CCN(c2ccccc2F)CC1 | -9.4% | . | . | . | . | -5.1%
CCc1cccc2c(C(O)(c3c[nH]c4c(CC)cccc34)c3c[nH]c4c(CC)cccc34)c[nH]c12 | . | 7.2% | -11.0% | . | . | .
COC(=O)[C@]12CCCCC=C1N(Cc1ccco1)C(=O)[C@H](CC(=O)NCc1ccc(C)o1)C2 | -13.6% | 3.6% | 9.9% | . | . | .
Cn1c(/C=C/c2ccccc2)nc2ccccc2c1=O | 20.5% | -28.5% | ? | ? | 9.4% | ?
COc1cc([N+](=O)[O-])ccc1NC(=O)CN(C)C | . | -2.1% | i | 6.8% | -2.0% | ?
COc1ccc(C2=NO[C@@H]3C(=O)N(c4ccc(C)cc4C)C(=O)[C@H]23)cc1OC | -4.1% | . | . | 2.8% | 6.3% | 0.0%
Nc1c(Cl)cc(C=O)cc1Cl | . | -1.8% | -10.5% | . | . | .
N#C/C(=C\c1cccc(Oc2ccccc2)c1)C(=O)N1CCOCC1 | 35.5µM* | -17.5% | -4.2% | ? | ? | 3.5%
O=C(NCC1CCC2(CCN(Cc3ccccc3O)CC2)O1)C1CCCO1 (configuration not stated) | -7.5% | -3.3% | -10.1% | . | . | .
Cc1ccc(NC(=O)COc2cccc(Oc3ccccc3)c2)cc1S(=O)(=O)N1CCOCC1 | -28.9% | -18.7% | ? | ? | ? | 3.16µM*
O=C(CCS(=O)(=O)c1nc(-c2cccs2)cc(C(F)(F)F)n1)Nc1ccc(F)c(Cl)c1 | 35.5µM* | -16.2%[7.34 µM] | -23.1%[7.34 µM] | 26.8%[46.1 µM] | ? | .
COc1cccc(C(=O)C2CCCN(C(=O)CCc3scnc3C)C2)c1 (configuration not stated) | -14.3% | -5.7% | -4.6% | -25.4%[46.1 µM] | ? | -11.3%
CC1CC(C)CN(c2oc(-c3ccc(OCc4ccccc4Cl)cc3)nc2C#N)C1 (configuration not stated) | . | -10.0% | 25.7% | . | . | .
CN1C(=O)N=C2N=CN(C)C2C1=O (configuration not stated) | . | . | . | 4.5% | . | .
COc1ccccc1C(O)c1nccn1Cc1ccccc1 (configuration not stated) | . | -22.1% | -8.9% | . | . | .
C/C(=N\NC(=O)c1cc(-c2cccc([N+](=O)[O-])c2)n[nH]1)c1ccccc1O | -18.5% | ? | 10µM* | ? | ? | 11.3%
